Here are results for 7 compounds from PubChem BioAssay.

A short description of experiment [1]: compound effects on lung adenocarcinoma cell viability – A549, calcein-AM fluorescence, 48 h, basal, profiling panel (AID 1162). Also: test concentration not given here. The note with it: higher = more signal.
Experiment [2] is described as follows: compound effects on differentiated 3T3-L1 adipocyte viability – cell-based, 3T3-L1 adipocytes, calcein-AM fluorescence, 48 h, basal, profiling panel (AID 1163). Also: test concentration not given here. The conditions noted are these: 3T3-L1 adipocytes viability, higher = more signal.
A short description of experiment [3]: compound effects on hepatocellular carcinoma cell viability – HepG2, calcein-AM fluorescence, 48 h, basal, profiling panel (AID 1164). Also: test concentration not given here. The conditions noted are these: higher = more signal.
The nature of experiment [4]: compound effects on multiple myeloma cell viability – MM1S, calcein-AM fluorescence, 48 h, basal, profiling panel (AID 1165).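 Also: viability of MM1S multiple myeloma cells under basal unstimulated conditions; test concentration not given here.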 The note with it: higher = more signal.
The nature of experiment [5]: calcein-AM signal in unstimulated myeloma cells – cell-based, calcein-AM fluorescence, 48 h, PK04 Diversity Set, profiling panel (AID 1166).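 Also: cells grown under basal conditions without added stimulus; test concentration not given here.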 The note with it: RPMI8226 myeloma viability, higher = more signal.
The nature of experiment [6]: JC-1 mitochondrial signal, unstimulated HepG2 cells – cell-based, JC-1 fluorescence, 24 h, 100 nL compound, profiling panel (AID 1167). Also: test concentration not given here. The note with it: HepG2 mitochondrial potential, higher = more signal.
The nature of experiment [7]: JC-1 mitochondrial signal, unstimulated adipocytes – cell-based, JC-1 fluorescence, 3T3-L1 adipocytes, 24 h, 100 nL compound, profiling panel (AID 1168). Also: test concentration not given here. The conditions noted are these: JC-1 mitochondrial fluorescence, higher = more signal, called active from +8 up or from −8 down.
The nature of experiment [8]: JC-1 mitochondrial signal, unstimulated myeloma cells – cell-based, JC-1 fluorescence, RPMI8226, 24 h, 100 nL compound, profiling panel (AID 1169). Also: test concentration not given here. The conditions noted are these: JC-1 mitochondrial potential fluorescence, higher = more signal.
Experiment [9] in a line: JC-1 mitochondrial signal, unstimulated MM1S myeloma – cell-based, JC-1 fluorescence, 24 h, 100 nL compound, profiling panel (AID 1170). Also: test concentration not given here. The conditions noted are these: MM1S mitochondrial potential, higher = more signal.
Experiment [10] in a line: resazurin metabolic signal in A549 cells – cell-based, resazurin fluorescence, 24 h, PK04 Diversity Set, profiling panel (AID 1171). Also: test concentration not given here. The note with it: A549 viability, higher = more signal, called active from +8 up or from −8 down. For orientation: Alamar Blue is a resazurin reagent that responds to reducing activity.
Experiment [11] can be described thus: resazurin metabolic signal in HepG2 cells – cell-based, resazurin fluorescence, 24 h, PK04 Diversity Set, profiling panel (AID 1172). Also: test concentration not given here. The conditions noted are these: HepG2 viability, higher = more signal.
A short description of experiment [12]: budding yeast growth changes without added modifier – OD600, strain BY4716, 24 h, basal condition, primary screen (AID 1173). The note with it: S. cerevisiae BY4716 growth, OD600, 24 h; higher = more signal, called active from +8 up or from −8 down.
Experiment [13] is described as follows: viability profiling in MM1S myeloma cells – cell-based, resazurin fluorescence, basal, 24 h, PK04 Diversity Set, profiling panel (AID 1174). Also: test concentration not given here. The note with it: higher = more signal, called active from +8 up or from −8 down.
Experiment [14] addresses Dihydroorotate dehydrogenase (quinone), mitochondrial (Plasmodium falciparum (isolate 3D7)) (UniProt Q08210). The experiment is described as follows: inhibition of P. falciparum DHODH – biochemical, C-terminal His tag, absorbance 600 nm, primary screen (AID 1175).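 Also: recombinant parasite enzyme with a five histidine tag at its C terminus; test concentration not given here.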 The note with it: PfDHODH enzyme, DCIP absorbance 600 nm; higher = more signal, called active from +8 up or from −8 down.

Experiment [15] can be described thus: inhibition of PAO1 biofilm formation – strain PAO1, LB-PBS medium, absorbance 600 nm, primary screen (AID 1176). Also: test concentration not given here. The conditions noted are these: P. aeruginosa PAO1 growth/biofilm, A600, 12 h; higher = more signal.
A short description of experiment [16]: growth modulation of vineyard yeast isolate – strain RM11-1a, OD600, basal, 24 h, primary screen (AID 1177).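 Also: cultures grown under basal conditions with no added stressor; test concentration not given here.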 The conditions noted are these: S. cerevisiae RM11-1a growth, OD600, 24 h; higher = more signal, called active from +8 up or from −8 down.
Experiment [17] can be described thus: growth of efflux-deficient E. coli DRC39 – strain DRC39, OD650, 24 h, E. coli filamentation inducers, primary screen (AID 1178).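 Also: growth measured as culture turbidity by optical density at 650 nm; test concentration not given here.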 The conditions noted are these: E. coli DRC39 acrAB, higher = more signal, called active from +8 up or from −8 down.
The nature of experiment [18]: growth of efflux-deficient E. coli DRC39 – strain DRC39, OD650, 48 h, E. coli filamentation inducers, primary screen (AID 1179).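 Also: screen aims at cell division blockers that make cells filament.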 The conditions noted are these: E. coli DRC39 delta-acrAB growth, higher = more signal, called active from +8 up or from −8 down.
A short description of experiment [19]: viability profiling in RPMI8226 myeloma cells – cell-based, resazurin fluorescence, basal, 24 h, PK04 Diversity Set, profiling panel (AID 1180).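 Also: RPMI8826 multiple myeloma cell line at 5000 cells per well; test concentration not given here.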 The note with it: higher = more signal.
Experiment [20] deals with E3 ubiquitin-protein ligase XIAP (Homo sapiens) (UniProt P98170). The experiment is described as follows: small molecules binding XIAP protein – biophysical, small-molecule microarray, fluorescence 635 nm, primary screen (AID 1181).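 Also: score merges 667 nm emission and signal to noise over triplicate slides.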 The conditions noted are these: higher = more signal.
Sequence of E3 ubiquitin-protein ligase XIAP (Homo sapiens) (P98170 whole entry, looked up): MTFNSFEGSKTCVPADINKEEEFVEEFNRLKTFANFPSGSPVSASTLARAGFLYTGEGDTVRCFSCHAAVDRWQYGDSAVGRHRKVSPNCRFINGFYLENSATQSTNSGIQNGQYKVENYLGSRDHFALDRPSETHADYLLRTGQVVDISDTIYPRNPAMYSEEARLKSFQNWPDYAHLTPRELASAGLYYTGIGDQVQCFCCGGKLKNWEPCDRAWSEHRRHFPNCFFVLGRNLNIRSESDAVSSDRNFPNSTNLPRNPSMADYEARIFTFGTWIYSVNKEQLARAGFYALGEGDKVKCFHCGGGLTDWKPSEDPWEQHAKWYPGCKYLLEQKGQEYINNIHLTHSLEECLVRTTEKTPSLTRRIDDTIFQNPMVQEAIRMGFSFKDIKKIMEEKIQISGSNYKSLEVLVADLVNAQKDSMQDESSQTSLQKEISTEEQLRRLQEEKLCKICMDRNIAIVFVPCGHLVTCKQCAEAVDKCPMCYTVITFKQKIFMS

The source made the active and inactive calls. Unless noted, no rule for the calls is given here.

Sequence of Dihydroorotate dehydrogenase (quinone), mitochondrial (Plasmodium falciparum (isolate 3D7)) (Q08210 whole entry, looked up): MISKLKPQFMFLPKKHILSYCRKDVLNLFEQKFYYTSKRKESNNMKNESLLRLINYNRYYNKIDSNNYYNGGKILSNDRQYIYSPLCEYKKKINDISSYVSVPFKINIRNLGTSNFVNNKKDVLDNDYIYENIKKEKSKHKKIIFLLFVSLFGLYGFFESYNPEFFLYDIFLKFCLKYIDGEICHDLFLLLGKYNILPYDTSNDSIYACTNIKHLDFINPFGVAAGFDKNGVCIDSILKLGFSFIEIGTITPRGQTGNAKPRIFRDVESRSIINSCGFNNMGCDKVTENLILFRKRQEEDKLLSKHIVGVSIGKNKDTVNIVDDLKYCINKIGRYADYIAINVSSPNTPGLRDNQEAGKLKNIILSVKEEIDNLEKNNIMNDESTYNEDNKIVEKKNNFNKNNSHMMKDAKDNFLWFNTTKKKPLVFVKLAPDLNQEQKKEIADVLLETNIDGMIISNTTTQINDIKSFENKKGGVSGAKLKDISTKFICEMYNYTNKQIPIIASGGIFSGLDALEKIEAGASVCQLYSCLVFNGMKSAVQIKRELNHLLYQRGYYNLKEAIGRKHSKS

With `CCCC[C@@H]1C[C@H]1[C@@H](NC(=O)Cc1ccccc1)c1ccc(-c2ccccc2)cc1`, the z-score is -0.902 in experiment [1]; -0.12 in [2]; -0.323 in experiment [3]; -0.378 in experiment [4]; -1.48 in experiment [5]; -0.929 in experiment [6]. Also, the z-score in experiment [7] was -0.118 (inactive); in experiment [8], 0.043; in experiment [9], -1.71; in experiment [10], 0.261 (inactive); in experiment [11], 1.21; in experiment [12] it was 0.953 (inactive). For the same compound, the z-score in [13] is 0.143 (inactive); in experiment [15] it was -1.19 (inactive); in [16], 0.636 (inactive); in experiment [17], -0.104 (inactive); in experiment [18], 0.289 (inactive); in experiment [19] it was -1.18. The values for the composite z-score in experiment [14] and in experiment [20] were 0.183 (inactive) and -0.0351, respectively.
Turning to `CCOC(=O)C[C@H]1[C@H](OC(=O)Cc2ccc3c(c2)OCO3)[C@@H](NC(=O)Cc2ccc(OC)cc2)c2cc(OCCCO)ccc2N1C(=O)c1ccc2ccccc2n1`, the z-score in experiment [1] was 2.47; in [2], 0.189; in [3] it was 1.37; in [4], 0.631; in experiment [5], -0.577; in experiment [6], 1.84. Moreover, the z-score is 0.929 (inactive) in experiment [7]; 0.628 in [8]; 0.819 in experiment [9]; -0.23 (inactive) in experiment [10]; -0.337 in [11]; -1.12 (inactive) in [12]. For the same compound, the z-score in experiment [13] was 0.853 (inactive); in experiment [15], 0.82 (inactive); in [16] it was -2.18 (inactive); in experiment [17] it was 2.3 (inactive); in [18], 2.12 (inactive); in [19], 0.0153. Further, the composite z-score is -0.689 (inactive) in experiment [14] and 0.0526 in [20].
In the case of `Cc1ccc(S[C@]2(C(=O)O)CC(=O)N(Cc3cc(C(F)(F)F)cc(C(F)(F)F)c3)[C@@H]2c2ccc(CO)cc2)cc1`, the z-score in experiment [1] was -0.192; in experiment [2] it was -0.228; in experiment [3], -0.618; in [4] it was -0.424; in experiment [5], -0.82; in experiment [6], -0.555. The z-score in [7] was -0.717 (inactive); in experiment [8] it was 0.83; in experiment [9], -0.694; in experiment [10] it was -0.0055 (inactive); in experiment [11], -0.403; in [12] it was -0.54 (inactive). Besides, the z-score in experiment [13] is -0.543 (inactive); in experiment [15] it was 0.761 (inactive); in experiment [16] it was 0.988 (inactive); in experiment [17], -0.296 (inactive); in experiment [18] it was -0.526 (inactive); in [19], -0.278. Further, the composite z-score in experiment [14] is -0.254 (inactive); in [20] it was -0.053.
As to `O=C1O[C@@H](c2ccccc2)[C@@H](c2ccccc2)N2[C@@H](c3ccc(O)cc3)[C@]3(C(=O)Nc4ccc(C#CC5(O)CCCCCC5)cc43)[C@@H](C(=O)NC[C@H](O)c3ccccc3)[C@H]12`, the z-score in experiment [1] was -0.0476; in experiment [2], 0.264; in experiment [3], -0.181; in [4] it was -2.14; in [5] it was -1.31; in experiment [6] it was -2.14. Besides, the z-score was -1.16 (inactive) in experiment [7]; -0.66 in experiment [8]; -0.279 in experiment [9]; 0.119 (inactive) in experiment [10]; 0.677 in [11]; -0.263 (inactive) in experiment [12]. For the same compound, the z-score in [13] is -0.418 (inactive); in [15] it was 0.348 (inactive); in experiment [16], 0.417 (inactive); in experiment [17], -0.839 (inactive); in [18], -0.938 (inactive); in experiment [19] it was -0.809. Besides, the composite z-score in experiment [14] is 0.409 (inactive); in experiment [20], -0.312.
`CC(=O)NCCCC[C@@H]1NC(=O)[C@@H]2C[C@H](C(=O)NCCCC[N+](C)(C)C)[C@H](c3ccc(O)cc3)N2C1=O`: the z-score is -0.431 in experiment [1]; 0.994 in experiment [2]; -1.29 in experiment [3]; -0.606 in [4]; 0.274 in experiment [5]; -1.42 in [6]. For the same compound, the z-score in experiment [7] was -0.152 (inactive); in experiment [8], -0.547; in [9], -0.0697; in [10] it was -1.04 (inactive); in experiment [11] it was -0.294; in [12], -0.0108 (inactive). Besides, the z-score was -1.23 (inactive) in experiment [13]; 2.35 (inactive) in experiment [15]; 0.55 (inactive) in experiment [16]; -0.0376 (inactive) in experiment [17]; -1.1 (inactive) in experiment [18]; -1.2 in [19]. In addition, the composite z-score was -30.7 (active) in [14] and -0.168 in experiment [20].
As for `CN(C)C(=O)[C@@]1(CCS(=O)(=O)c2ccccc2)N=C(c2ccc(OCCCO)cc2)O[C@H]1c1ccccc1`, the z-score in experiment [1] is 0.0979; in experiment [2] it was 0.171; in experiment [3], 0.568; in experiment [4], -0.215; in experiment [5], -2.01; in experiment [6], -0.104. Further, the z-score in experiment [7] is -0.268 (inactive); in experiment [8], 0.331; in [9] it was 0.0134; in experiment [10], -0.124 (inactive); in experiment [11], 0.29; in [12], 0.26 (inactive). The z-score in [13] was -0.236 (inactive); in [15] it was -0.372 (inactive); in [16] it was -0.0905 (inactive); in [17], -1.47 (inactive); in experiment [18], -0.732 (inactive); in experiment [19] it was -0.22. In addition, the composite z-score in [14] was -0.431 (inactive); in [20], -0.0866.
In the case of `CC(C)C[C@@H]1NC(=O)[C@@H]2C[C@H](C(=O)NCCCCN(C)C)[C@H](c3cccc(OCCO)c3)N2C1=O`, the z-score was 0.355 in [1]; 0.507 in experiment [2]; -1.2 in experiment [3]; 0.26 in experiment [4]; 0.54 in experiment [5]; -0.627 in experiment [6]. Moreover, the z-score is 0.454 (inactive) in experiment [7]; -0.601 in experiment [8]; -0.443 in experiment [9]; 0.389 (inactive) in experiment [10]; 0.0064 in [11]; -0.453 (inactive) in [12]. Further, the z-score in [13] was 0.303 (inactive); in experiment [15] it was 0.655 (inactive); in [16], -0.121 (inactive); in experiment [17], 0.0825 (inactive); in experiment [18], -0.653 (inactive); in experiment [19], -0.127. The composite z-score was -1.21 (inactive) in experiment [14] and -0.0749 in [20].
